Assay [1] addresses Nuclear receptor coactivator 1 (Homo sapiens) (UniProt Q15788). The assay can be described thus: NCOA1 GAL4-fusion reporter inhibition – cell-based, luminescence, quadruplicate, confirmation (AID 588820;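 active = mean inhibition above 46.68%, the untreated control wells mean plus 3 SD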;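 also: 0% = DMSO wells and 100% = gossypol 36 µM treated wells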). As to conditions: HEK293 GAL4-SRC1 luciferase reporter, at 3.6 µM, stronger effect = higher value. For orientation: A reporter such as luciferase makes a cellular process visible.
Assay [2] is described as follows: repression of VP16-driven luciferase reporter – cell-based, luminescence, high throughput, counter-screen for SRC1 inhibitor project (AID 588824). Particulars: cell-based VP16 transactivation luciferase luminescence; at 3.6 µM; stronger effect = higher value.
Assay [3] has as its target Nuclear receptor coactivator 3 (Homo sapiens) (UniProt Q9Y6Q9). The assay can be described thus: NCOA3 GAL4-fusion reporter inhibition – cell-based, luminescence, quadruplicate, confirmation (AID 588792;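 active = mean inhibition over 43.08%, the solvent-only control mean plus 3 SD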;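 also: 0% = DMSO treated cells and 100% = gossypol at 36 µM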). As to conditions: HEK293 GAL4-SRC3 luciferase reporter, at 3.6 µM, stronger effect = higher value.
Assay [4] relates to transactivating tegument protein VP16 (Human herpesvirus 1), Gal4-VP16 luciferase reporter. In words: repression of VP16-driven luciferase reporter – cell-based, luminescence, high throughput, counter-screen for SRC3 inhibitor project (AID 588794; in the data active = inhibition above about 30%). Particulars: mammalian cells, at 3.6 µM, stronger effect = higher value.
The test system of assay [5] is transactivating tegument protein VP16 (Human herpesvirus 1). In words: compounds suppressing VP16-driven luciferase signal – cell-based, luminescence, single concentration, counter-screen for SRC2 inhibitor project (AID 652007; in the data active = inhibition above about 36%). As to conditions: cell-based VP16 transactivation luciferase reporter, at 8.9 µM, stronger effect = higher value. (In general: Counterscreens check selectivity or assay interference.)

Assay [6] concerns the target Nuclear receptor coactivator 2 (Homo sapiens) (UniProt Q15596). In words: inhibition of GAL4-SRC2 driven luciferase expression – cell-based, luminescence, HEK293, triplicate, confirmation (AID 652008;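 active = mean inhibition above 46.5%, the solvent-only control mean plus 3 SD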;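 also: 0% = DMSO-treated cells and 100% = Gossypol at 36 µM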). As to conditions: HEK293 GAL4-SRC2 luciferase reporter, at 8.9 µM, stronger effect = higher value.

Activity calls are given as the source filed them. Rule as the data show it, unless noted: active = inhibition above about 25%; inactive = the rest.

Usually inhibition stands for the relative decrease from the control value, in per cent.

Chain of Nuclear receptor coactivator 1 (Homo sapiens) (Q15788 whole entry, looked up, the tested form may be a part): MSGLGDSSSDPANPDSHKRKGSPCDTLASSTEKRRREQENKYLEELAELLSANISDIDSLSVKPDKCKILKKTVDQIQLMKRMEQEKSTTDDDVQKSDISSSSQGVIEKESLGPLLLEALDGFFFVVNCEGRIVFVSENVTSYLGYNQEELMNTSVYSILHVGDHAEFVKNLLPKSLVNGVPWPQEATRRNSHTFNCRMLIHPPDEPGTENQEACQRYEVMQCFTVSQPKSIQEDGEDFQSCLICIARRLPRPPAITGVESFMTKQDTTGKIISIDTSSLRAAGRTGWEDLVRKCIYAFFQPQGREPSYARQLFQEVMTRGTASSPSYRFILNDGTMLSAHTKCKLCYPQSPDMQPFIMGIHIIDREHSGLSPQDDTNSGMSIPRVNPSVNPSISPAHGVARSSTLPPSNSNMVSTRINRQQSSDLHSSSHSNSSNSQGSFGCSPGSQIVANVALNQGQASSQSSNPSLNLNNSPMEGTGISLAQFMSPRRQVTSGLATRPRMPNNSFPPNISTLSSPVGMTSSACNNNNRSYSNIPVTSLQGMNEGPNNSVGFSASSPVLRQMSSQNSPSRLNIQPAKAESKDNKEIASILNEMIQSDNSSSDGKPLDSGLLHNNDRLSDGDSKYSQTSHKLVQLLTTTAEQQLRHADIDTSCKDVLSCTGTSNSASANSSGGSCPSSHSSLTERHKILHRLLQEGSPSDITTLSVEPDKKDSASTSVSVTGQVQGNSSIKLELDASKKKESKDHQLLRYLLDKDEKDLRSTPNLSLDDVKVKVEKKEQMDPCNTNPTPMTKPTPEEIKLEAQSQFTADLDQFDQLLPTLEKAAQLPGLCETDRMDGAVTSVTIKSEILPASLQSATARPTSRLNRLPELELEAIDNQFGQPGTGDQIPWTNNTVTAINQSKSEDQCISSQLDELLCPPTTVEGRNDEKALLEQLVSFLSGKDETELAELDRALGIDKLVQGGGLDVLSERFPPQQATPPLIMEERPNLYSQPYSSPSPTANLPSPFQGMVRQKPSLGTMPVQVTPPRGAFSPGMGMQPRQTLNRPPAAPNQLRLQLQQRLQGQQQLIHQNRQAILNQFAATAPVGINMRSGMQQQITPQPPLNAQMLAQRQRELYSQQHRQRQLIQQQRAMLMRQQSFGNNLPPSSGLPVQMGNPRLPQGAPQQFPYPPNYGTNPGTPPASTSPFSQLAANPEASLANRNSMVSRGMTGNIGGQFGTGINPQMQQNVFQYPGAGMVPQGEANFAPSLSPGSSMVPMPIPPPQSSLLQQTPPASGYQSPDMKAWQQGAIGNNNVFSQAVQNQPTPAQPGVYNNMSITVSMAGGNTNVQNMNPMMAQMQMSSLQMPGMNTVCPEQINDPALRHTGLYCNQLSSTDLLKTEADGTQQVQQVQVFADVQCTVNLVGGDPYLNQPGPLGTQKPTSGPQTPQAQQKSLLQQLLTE
Chain of Nuclear receptor coactivator 3 (Homo sapiens) (Q9Y6Q9 whole entry, looked up, the tested form may be a part): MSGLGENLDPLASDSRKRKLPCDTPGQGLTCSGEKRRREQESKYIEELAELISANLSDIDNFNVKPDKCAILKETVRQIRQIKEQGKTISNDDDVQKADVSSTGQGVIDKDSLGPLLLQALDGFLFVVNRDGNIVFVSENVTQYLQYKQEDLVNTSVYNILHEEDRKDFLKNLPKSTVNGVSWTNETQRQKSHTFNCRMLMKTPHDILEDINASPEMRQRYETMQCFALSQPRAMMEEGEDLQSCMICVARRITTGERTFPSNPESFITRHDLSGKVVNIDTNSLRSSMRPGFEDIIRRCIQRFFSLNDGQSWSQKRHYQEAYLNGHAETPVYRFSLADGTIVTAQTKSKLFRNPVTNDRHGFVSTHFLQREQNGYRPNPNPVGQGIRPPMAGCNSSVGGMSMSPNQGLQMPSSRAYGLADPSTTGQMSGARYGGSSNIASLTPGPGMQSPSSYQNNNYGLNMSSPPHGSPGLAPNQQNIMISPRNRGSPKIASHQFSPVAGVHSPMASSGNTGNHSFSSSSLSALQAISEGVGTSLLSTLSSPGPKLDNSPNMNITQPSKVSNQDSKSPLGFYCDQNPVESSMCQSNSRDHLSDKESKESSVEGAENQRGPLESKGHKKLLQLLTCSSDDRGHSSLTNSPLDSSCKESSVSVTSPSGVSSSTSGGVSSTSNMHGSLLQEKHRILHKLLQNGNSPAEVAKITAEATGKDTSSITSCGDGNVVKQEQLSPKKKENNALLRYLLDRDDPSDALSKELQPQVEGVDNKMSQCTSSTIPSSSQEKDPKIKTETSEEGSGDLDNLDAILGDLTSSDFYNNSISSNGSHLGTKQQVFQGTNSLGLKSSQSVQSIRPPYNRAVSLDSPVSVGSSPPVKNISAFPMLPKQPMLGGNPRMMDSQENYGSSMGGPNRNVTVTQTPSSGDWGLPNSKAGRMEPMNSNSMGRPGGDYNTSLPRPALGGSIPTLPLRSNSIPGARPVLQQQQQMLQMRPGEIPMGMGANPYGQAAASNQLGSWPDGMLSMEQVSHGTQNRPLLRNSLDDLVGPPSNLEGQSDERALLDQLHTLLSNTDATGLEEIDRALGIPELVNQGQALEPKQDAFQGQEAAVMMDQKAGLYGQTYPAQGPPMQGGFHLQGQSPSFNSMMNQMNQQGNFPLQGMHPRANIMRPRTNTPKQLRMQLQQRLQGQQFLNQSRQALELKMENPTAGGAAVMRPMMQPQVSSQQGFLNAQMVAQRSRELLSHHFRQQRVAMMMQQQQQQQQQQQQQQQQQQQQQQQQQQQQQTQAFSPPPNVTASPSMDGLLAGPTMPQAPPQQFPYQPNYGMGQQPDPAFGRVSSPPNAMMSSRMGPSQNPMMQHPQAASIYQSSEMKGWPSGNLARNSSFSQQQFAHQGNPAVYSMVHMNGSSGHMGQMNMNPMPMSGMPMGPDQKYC
Chain of Nuclear receptor coactivator 2 (Homo sapiens) (Q15596 whole entry, looked up, the tested form may be a part): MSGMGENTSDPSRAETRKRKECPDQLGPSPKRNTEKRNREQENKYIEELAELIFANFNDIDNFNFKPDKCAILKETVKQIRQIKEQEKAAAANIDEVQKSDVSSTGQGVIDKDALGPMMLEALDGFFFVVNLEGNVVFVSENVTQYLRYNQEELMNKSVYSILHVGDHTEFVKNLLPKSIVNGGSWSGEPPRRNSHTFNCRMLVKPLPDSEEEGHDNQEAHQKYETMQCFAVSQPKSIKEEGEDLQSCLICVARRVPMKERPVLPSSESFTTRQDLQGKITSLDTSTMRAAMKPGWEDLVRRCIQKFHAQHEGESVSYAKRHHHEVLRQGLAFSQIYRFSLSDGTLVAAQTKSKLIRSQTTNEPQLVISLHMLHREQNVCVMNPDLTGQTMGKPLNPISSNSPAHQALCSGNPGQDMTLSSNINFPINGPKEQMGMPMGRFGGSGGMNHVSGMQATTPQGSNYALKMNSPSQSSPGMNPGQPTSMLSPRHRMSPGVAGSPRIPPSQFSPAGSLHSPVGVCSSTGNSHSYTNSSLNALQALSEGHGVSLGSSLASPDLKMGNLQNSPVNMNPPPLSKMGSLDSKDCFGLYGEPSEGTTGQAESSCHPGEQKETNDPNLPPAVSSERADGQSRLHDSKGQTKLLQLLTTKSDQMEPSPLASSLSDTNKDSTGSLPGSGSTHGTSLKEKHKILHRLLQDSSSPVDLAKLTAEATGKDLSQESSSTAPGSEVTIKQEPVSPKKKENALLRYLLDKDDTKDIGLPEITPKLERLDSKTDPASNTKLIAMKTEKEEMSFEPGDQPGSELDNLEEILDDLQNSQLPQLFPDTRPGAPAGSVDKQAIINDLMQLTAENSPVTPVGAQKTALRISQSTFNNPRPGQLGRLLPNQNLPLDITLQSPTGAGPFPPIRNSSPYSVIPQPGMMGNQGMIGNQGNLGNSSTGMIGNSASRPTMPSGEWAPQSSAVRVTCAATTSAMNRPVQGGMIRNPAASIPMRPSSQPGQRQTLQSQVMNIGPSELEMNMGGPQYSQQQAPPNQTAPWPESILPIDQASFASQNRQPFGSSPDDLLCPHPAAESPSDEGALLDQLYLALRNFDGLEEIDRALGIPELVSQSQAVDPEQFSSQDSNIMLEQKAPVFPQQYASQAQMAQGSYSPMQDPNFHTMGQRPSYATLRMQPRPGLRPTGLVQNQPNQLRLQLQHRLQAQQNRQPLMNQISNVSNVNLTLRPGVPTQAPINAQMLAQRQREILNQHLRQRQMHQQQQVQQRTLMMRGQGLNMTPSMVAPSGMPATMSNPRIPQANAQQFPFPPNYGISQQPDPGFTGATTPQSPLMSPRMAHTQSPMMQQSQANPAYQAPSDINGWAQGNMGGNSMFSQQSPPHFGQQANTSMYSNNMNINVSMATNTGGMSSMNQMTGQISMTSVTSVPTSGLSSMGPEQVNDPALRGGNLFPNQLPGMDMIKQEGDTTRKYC

With `CCc1c(C)nc2c(C)cccc2c1SCCC#N`, the inhibition is 24.9% (inactive) in assay [1] and 8.27% (inactive) in assay [2].
On the same counts, the results for `c1ccc(-c2csc3ncnc(NCCN4CCOCC4)c23)cc1` are 27.7% (inactive) and 22.6% (inactive).
In the case of `O=C(COC(=O)COc1ccccc1)NCCc1ccccc1`, the inhibition in assay [1] is -16.7% (inactive); in assay [2], -1.43% (inactive).
For `CCC(Oc1ccccc1)C(=O)Nc1cc(C(F)(F)F)ccc1N1CCOCC1` (stereo unspecified), in that order: 10.6% (inactive) and 1.21% (inactive).
With `COc1cc2c3c([nH]c2cc1F)C(=O)NCC3`, the inhibition in assay [1] was 19.2% (inactive); in assay [2], 14.9% (inactive).
On the same counts, the results for `O=C(CCCCC(=O)NN=Cc1ccccc1O)NN=Cc1ccccc1O` are 37.3% (inactive) and 39% (active).
As for `c1ccc2c(c1)CCN(c1nc3cc4c(cc3s1)OCCO4)C2`, the figures for the inhibition in assay [1] and in assay [2] were -22.2% (inactive) and 2.93% (inactive), respectively.
In the case of `Cc1cc2nc(C3CCCCC3)c(Cc3cccc(F)c3)n2c(C)c1Br`, the inhibition in assay [1] was 4.23% (inactive); in assay [2], 11.8% (inactive).
With `CCCCCCCN(c1ccccc1)[C@@H]1C[C@H]2CCCC(=O)N3CC[C@@H](C1)[C@@H]23`, the inhibition in assay [3] is 6.93% (inactive); in assay [4], 30.5% (active); in assay [5], 25% (inactive); in assay [6], 35% (inactive).
As to `COc1ccccc1C(NC(C)=O)c1cc(Cl)c2cccnc2c1O` (stereo unspecified), the inhibition in assay [1] was 31.7% (inactive); in assay [2], 26.6% (active).
For the compound `CC(=O)CSc1ccc(-c2nc3cc(C)c(C)cc3[nH]2)cn1`, the inhibition in assay [3] was 22.4% (inactive); in assay [4], 3.79% (inactive); in assay [5] it was 10.4% (inactive); in assay [6], 78.8% (active).
As for `Cc1nnc(SC(=O)N2c3ccccc3Sc3ccccc32)s1`, the inhibition in assay [3] is 80.8% (active); in assay [4], 28.2% (inactive); in assay [5], 37.9% (active); in assay [6], 60.4% (active).
Regarding `COc1ccc(CCn2c(-c3ccco3)nc3ccccc3c2=O)cc1OC`, the inhibition is -30.6% (inactive) in assay [1] and -17.7% (inactive) in assay [2].
For `CC1=C(C(=O)OCc2ccccc2)C(c2ccsc2)C(C#N)=C(N)O1` (stereo unspecified), in that order: -1.74% (inactive) and 3.63% (inactive).
Turning to `COC(=O)c1ccc2c(=O)n(CCCCCC(=O)O)c(=S)[nH]c2c1`, the inhibition in assay [3] was 16.4% (inactive); in assay [4] it was 15.1% (inactive); in assay [5] it was 6.79% (inactive); in assay [6] it was 32.2% (inactive).
On the same counts, the results for `CCOc1ccc(C(=O)O/N=C(\N)c2ccccn2)cc1` are -0.86% (inactive), -11.6% (inactive), 15.8% (inactive) and 21.9% (inactive).
In the case of `CCN(CC)c1ccc(C=Nc2cc(C)ccc2C)c(O)c1`, the inhibition in assay [1] is 3.4% (inactive); in assay [2], -6.63% (inactive).
On the same counts, the results for `COc1ccc2cc3cc(C(=O)NCCc4ccc(OC)c(OC)c4)oc3nc2c1` are -32.9% (inactive) and 42.2% (active).
As for `CCN(c1cccc(C)c1)c1ncnc2nc[nH]c12`, the inhibition in assay [3] is 35.9% (inactive); in assay [4], 21.8% (inactive); in assay [5] it was -7.68% (inactive); in assay [6], 28.4% (inactive).
Turning to `CCOC(=O)c1c(C)nn(-c2ccc(NC(=O)/C=C/C(=O)O)cc2)c1C`, the inhibition in assay [3] is 10.7% (inactive); in assay [4], -2.88% (inactive); in assay [5], 8.16% (inactive); in assay [6], 62.7% (active).
For the compound `NC(=O)c1nsc(C(=O)N(c2ccccc2F)C(C(=O)NCc2ccccc2)c2ccc(O)cc2)c1N` (stereo unspecified), the inhibition in assay [1] was -15.1% (inactive); in assay [2], 2.13% (inactive).
For `Cc1cc(NC(=O)C(Cl)c2ccccc2)no1` (stereo unspecified), in that order: -11.5% (inactive) and 3.89% (inactive).
For `COc1ccc(N2CCN(C(=O)c3oc4ccccc4c3NC(=O)CCc3cc(OC)no3)CC2)cc1`, in that order: 1.78% (inactive) and -3.04% (inactive).
For `COc1ccc(CCN(C)C(=O)c2cc(S(=O)(=O)N3CCCCC3)ccc2Cl)cc1OC`, in that order: -9.24% (inactive) and 8.04% (inactive).
As for `N#Cc1c(N)nc2c(c1-c1ccc(F)cc1)CCC2`, the inhibition in assay [1] is -6.03% (inactive); in assay [2] it was -10.2% (inactive).
On the same counts, the results for `CC(=O)c1cccc(NC(=O)COc2cc3oc(=O)c(CC(C)O)c(C)c3cc2Cl)c1` (stereo unspecified) are 28.4% (inactive) and 22% (inactive).
Regarding `CC(=O)C1=C(C)NC2=C(C(=O)CC(C)(C)C2)C1C` (stereo unspecified), the figures for the inhibition in assay [1] and in assay [2] were 28% (inactive) and 15.6% (inactive), respectively.
On the same counts, the results for `CC(O)(c1ccccc1)c1nc(-c2cccc(C#N)c2)cs1` (stereo unspecified) are -22.4% (inactive) and -4.39% (inactive).
For `CCOc1ccc(NC(=O)c2ccc(CN3CCc4ccccc4C3)cc2)cc1`, in that order: -25.7% (inactive) and 36.5% (active).
For `COc1ccc(Nc2ncnc3ccc(C)cc23)cc1`, in that order: 26.8% (inactive) and 15.7% (inactive).
`COc1ccc(C(=O)Nc2ccc(-c3ccc(C)o3)cc2)cc1S(=O)(=O)N1CCOCC1`: the inhibition in assay [1] is -16.1% (inactive); in assay [2] it was 22.2% (inactive).

Source of the values: PubChem BioAssay.
